# Values joined by “and” are separate entries in the source; they are usually repeats but may differ in a detail not shown here. Equal entries are not always repeated. Results filed as inconclusive are left out. For part of these data: Entries with a potency or affinity are not part of this list. Active and inactive are the calls of the source. Unless noted, the rule behind the calls is not given here.
# Key:
# [1] = biological target: ATP-dependent translocase ABCB1 (Homo sapiens) (UniProt P08183); test: MDR1 (ABCB1) efflux transporter inhibition, cell-based (AID 377; in the data active = fluorescence slope change above about 50%); details: MDR1-expressing cells, fluorescent substrate accumulation slope; stronger effect = higher value; concentration not given here
# [2] = circadian clock period modulators, cell-based, LOPAC library, luminescence reporter (AID 2774); details: circadian reporter cells, at 7 µM, actives lie on both sides;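 note: values are relative to mean of DMSO wells on each plate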
# [3] = rescue of polyQ-huntingtin neuronal dysfunction in worms, whole organism, C. elegans mechanosensory neurons, N-terminal huntingtin (AID 1599); details: touch response, stronger effect = higher value
# [4] = inhibitors of mitochondrial cytochrome c release, biochemical, purified mitochondria (AID 1603); details: stronger effect = lower value;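 note: mouse liver mitochondria challenged with calcium chloride; signal normalized to the plate average as 100%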
# [5] = inhibitors of polyQ protein aggregation (AID 1604); details: polyglutamine-induced protein aggregation inhibition assay; stronger effect = higher value; tested at 2.5 µM
# [6] = enhancers of glutamate uptake in motor neurons, MN-1 cell line (AID 1612); details: MN-1 motor neuron cells, stronger effect = higher value;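 note: tested at 1 µM final; 0% = mean of DMSO vehicle wells on each plate; positive means more glutamate uptake than control and negative means less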
# [7] = suppressors of polyglutamine aggregation in yeast, 75Q-TubH (AID 1616); details: S. cerevisiae 75Q-TubH polyglutamine aggregation suppression; stronger effect = higher value
# [8] = tested on: Aerobactin synthetase IucA (Klebsiella pneumoniae, hypervirulent); test: IucA enzyme inhibition, biochemical, LOPAC library, absorbance readout (AID 1346212); details: IucA enzyme assay, absorbance (OD) readout; stronger effect = lower value;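 tested at 8 µM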;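 note: 100% = no compound wells and 0% = no enzyme wells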
# [9] = Cy5 fluorescence interference with SSB-bound oligo, artefact control for HCV NS3 helicase inhibitor project, biochemical, NIH Clinical Collection, E. coli SSB (AID 743268)
# [10] = tested on: Hepatitis C virus NS3 helicase; test: HCV NS3 helicase inhibitors, primary screen, biochemical, fluorescence polarization, NIH Clinical Collection (AID 743270); details: NS3 helicase binding to Cy5-dT15 DNA, stronger effect = higher value, concentration not given here
# [11] = biological target: Single-stranded DNA-binding protein (Escherichia coli (strain K12)) (UniProt P0AGE0); test: E. coli SSB displacement from DNA, counter-screen for HCV NS3 helicase inhibitor project, biochemical, fluorescence polarization, NIH Clinical Collection (AID 743271; in the data active = inhibition above about 28%); details: stronger effect = higher value, concentration not given here
# [12] = fluorescence interference in NS3h assay format, artefact control for HCV NS3 helicase inhibitor project, biochemical, NIH Clinical Collection (AID 743272); details: fluorescence interference counterscreen, stronger effect = lower value;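 note: HCV NS3 helicase with a Cy5 labelled single stranded DNA probe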
# [13] = tested on: Neuropilin-2 / VEGF-C interaction (human); test: inhibitors of NRP2–VEGF-C binding, biochemical, microplate binding format, z-score (AID 743281); details: microplate NRP2/VEGF-C binding assay; stronger effect = lower value
# [14] = modulation of C. elegans fzo-1 (AID 1259413);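 note: fzo-1 mutant C. elegans worms in liquid wells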; details: C. elegans fzo-1 modulator screen, mean read-out; stronger effect = higher value
# F380Y = test: modulators of BK channel variants, profiling panel, selectivity assay, cell-based, U2OS BacMam, thallium flux, beta subunits (AID 1259406;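 active = thallium flux through the channel raised or lowered by more than 3 SD from vehicle-only wells, actives on both sides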;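 note: initial slope of Thallos dye fluorescence rise after thallium is added; log ratio against the mean of 0.3% DMSO vehicle wells on the same plate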); details: at 30 µM
# F380Y/beta2Delta = test: as above; details: at 30 µM
# [15] = biological target: Calcium-activated potassium channel subunit alpha-1 (Homo sapiens) + Leucine-rich repeat-containing protein 26 (Homo sapiens) (UniProt Q12791+Q2I0M4); test: as above; details: F380Y/Slo1WT/gamma1, at 30 µM
# R275C = test: as above; details: at 30 µM
# R275C/beta1 = test: as above; details: at 30 µM
# R275C/beta2Delta = test: as above; details: at 30 µM
# ATP-dependent translocase ABCB1 (Homo sapiens), sequence (P08183 whole entry, looked up): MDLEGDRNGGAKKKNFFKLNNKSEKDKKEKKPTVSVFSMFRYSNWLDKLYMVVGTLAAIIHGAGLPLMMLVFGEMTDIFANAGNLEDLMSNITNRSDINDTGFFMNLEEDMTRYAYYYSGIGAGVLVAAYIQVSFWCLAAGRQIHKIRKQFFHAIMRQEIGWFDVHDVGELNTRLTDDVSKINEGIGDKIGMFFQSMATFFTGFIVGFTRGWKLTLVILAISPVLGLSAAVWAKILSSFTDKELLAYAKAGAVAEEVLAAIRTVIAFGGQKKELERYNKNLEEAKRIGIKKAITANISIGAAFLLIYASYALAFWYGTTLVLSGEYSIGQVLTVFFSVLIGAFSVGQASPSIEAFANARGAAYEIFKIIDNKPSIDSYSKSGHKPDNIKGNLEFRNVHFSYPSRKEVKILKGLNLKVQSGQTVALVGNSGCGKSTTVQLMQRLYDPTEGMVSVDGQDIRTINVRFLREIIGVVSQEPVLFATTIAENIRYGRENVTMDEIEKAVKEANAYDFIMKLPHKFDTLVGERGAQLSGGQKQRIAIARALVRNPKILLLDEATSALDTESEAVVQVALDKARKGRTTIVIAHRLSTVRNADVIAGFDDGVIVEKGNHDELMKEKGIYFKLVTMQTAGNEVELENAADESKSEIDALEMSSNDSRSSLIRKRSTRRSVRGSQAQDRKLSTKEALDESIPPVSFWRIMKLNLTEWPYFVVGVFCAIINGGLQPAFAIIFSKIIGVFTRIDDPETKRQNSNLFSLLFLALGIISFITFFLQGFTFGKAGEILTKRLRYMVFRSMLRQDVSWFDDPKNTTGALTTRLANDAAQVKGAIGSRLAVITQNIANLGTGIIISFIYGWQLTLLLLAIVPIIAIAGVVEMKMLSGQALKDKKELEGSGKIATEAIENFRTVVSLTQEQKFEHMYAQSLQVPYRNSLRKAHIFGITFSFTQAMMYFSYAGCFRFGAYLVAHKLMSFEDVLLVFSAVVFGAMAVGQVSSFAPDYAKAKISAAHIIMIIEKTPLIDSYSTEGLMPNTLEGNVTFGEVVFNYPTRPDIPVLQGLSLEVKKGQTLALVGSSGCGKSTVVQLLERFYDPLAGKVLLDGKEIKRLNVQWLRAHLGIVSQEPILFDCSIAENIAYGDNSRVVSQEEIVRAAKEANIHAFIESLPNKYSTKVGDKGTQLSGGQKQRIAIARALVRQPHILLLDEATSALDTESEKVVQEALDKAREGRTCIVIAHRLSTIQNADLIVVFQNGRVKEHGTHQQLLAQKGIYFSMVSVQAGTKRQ
# Calcium-activated potassium channel subunit alpha-1 (Homo sapiens) + Leucine-rich repeat-containing protein 26 (Homo sapiens), sequence (Q2I0M4 whole entry, looked up, one chain of several): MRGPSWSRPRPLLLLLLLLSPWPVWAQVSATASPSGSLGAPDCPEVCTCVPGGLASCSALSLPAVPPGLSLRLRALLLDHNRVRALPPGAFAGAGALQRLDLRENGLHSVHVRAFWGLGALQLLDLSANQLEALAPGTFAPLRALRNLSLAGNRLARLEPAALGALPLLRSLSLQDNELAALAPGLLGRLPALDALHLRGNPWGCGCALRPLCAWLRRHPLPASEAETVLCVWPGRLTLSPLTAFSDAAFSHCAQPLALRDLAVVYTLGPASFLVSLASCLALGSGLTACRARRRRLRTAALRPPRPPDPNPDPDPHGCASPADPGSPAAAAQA
structure (smiles),measurement,setting,value
O=C(CCCN1CCC(n2c(=O)[nH]c3ccccc32)CC1)c1ccc(F)cc1,fluorescence slope change,[1],57.5% (active)
COc1ccc2c(c1OC)CN1CCc3cc4c(cc3C1C2)OCO4 (stereo not given),fluorescence slope change,[1],24.8% (inactive)
C[C@]12CCC(=O)C=C1CC[C@@H]1[C@@H]2CC[C@]2(C)C(=O)CC[C@@H]12,period change,[2],0.09 h (inactive)
OC(c1ccccc1)(c1ccccc1)C1CCNCC1,fluorescence slope change,[1],93.1% (active)
Clc1cccc(N2CCNCC2)c1,period change,[2],0.065 h (inactive)
CN(C)C(=S)SSC(=S)N(C)C,rescue above control,[3],2.19
same,cytochrome c release ratio,[4],3.47
same,inhibition of aggregation,[5],-16.7%
same,glutamate uptake change,[6],7.76%
same,aggregation suppression score,[7],0.0152
C=CCN1CC[C@]23CCCC[C@H]2[C@H]1Cc1ccc(O)cc13,remaining activity,[8],94.8% (inactive)
CN1C[C@H](CNC(=O)OCc2ccccc2)C[C@@H]2c3cccc4c3c(cn4C)C[C@H]21,fluorescence slope change,[1],18.1% (inactive)
same,period change,[2],0.135 h (inactive)
same,remaining activity,[8],130% (inactive)
COc1ccc2c(c1OC)C(=O)O[C@H]2[C@@H]1c2cc3c(cc2CCN1C)OCO3,period change,[2],-0.14 h (inactive)
same,remaining activity,[8],110% (inactive)
C=C[C@H]1CN2CC[C@H]1C[C@H]2[C@H](O)c1ccnc2ccccc12,fluorescence slope change,[1],71.3% (active)
same,rescue above control,[3],0.34
same,cytochrome c release ratio,[4],0.75
same,inhibition of aggregation,[5],48.7%
same,glutamate uptake change,[6],-2.27%
same,aggregation suppression score,[7],1.28
FC(F)(F)c1cccc(N2CCNCC2)c1,rescue above control,[3],0
same,cytochrome c release ratio,[4],0.84
same,inhibition of aggregation,[5],50%
same,glutamate uptake change,[6],0.29%
same,aggregation suppression score,[7],1.16
same,fluorescence ratio,[9],1.01 (inactive)
same,inhibition,[10],-2.77% (inactive)
same,inhibition,[11],-3.95% (inactive)
same,fluorescence ratio,[12],0.93 (inactive)
same,z-score,[13],-0.497 (inactive)
same,mean signal,[14],282 (inactive)
same,log fold change Tl+ flux,F380Y,-0.0132 (inactive)
same,log fold change Tl+ flux,F380Y/beta2Delta,0.0279 (inactive)
same,log fold change Tl+ flux,[15],-0.00699 (inactive)
same,log fold change Tl+ flux,R275C,0.0139 (inactive)
same,log fold change Tl+ flux,R275C/beta1,0.0717 (inactive)
same,log fold change Tl+ flux,R275C/beta2Delta,0.00655 (inactive)
Clc1ccc(COC(Cn2ccnc2)c2ccc(Cl)cc2Cl)c(Cl)c1 (stereo not given),rescue above control,[3],0
same,cytochrome c release ratio,[4],0.32
same,inhibition of aggregation,[5],80.3%
same,glutamate uptake change,[6],5.65%
same,aggregation suppression score,[7],0.00246
same,fluorescence ratio,[9],0.96 (inactive)
same,inhibition,[10],6.82% (inactive)
same,inhibition,[11],4.86% (inactive)
same,fluorescence ratio,[12],0.93 (inactive)
same,mean signal,[14],182 (inactive)
same,log fold change Tl+ flux,F380Y,-0.0473 (inactive)
same,log fold change Tl+ flux,F380Y/beta2Delta,-0.0262 (inactive)
same,log fold change Tl+ flux,[15],0.0222 (inactive)
same,log fold change Tl+ flux,R275C,-0.0411 (inactive)
same,log fold change Tl+ flux,R275C/beta1,0.0424 (inactive)
same,log fold change Tl+ flux,R275C/beta2Delta,-0.0245 (inactive)
CC[C@@H](CO)NC(=O)[C@@H]1C=C2c3cccc4[nH]cc(c34)C[C@H]2N(C)C1,rescue above control,[3],4.84
same,cytochrome c release ratio,[4],0.5
same,inhibition of aggregation,[5],24.4%
same,glutamate uptake change,[6],12.4%
same,aggregation suppression score,[7],1.32
same,period change,[2],0.19 h (inactive)
same,remaining activity,[8],107% (inactive)
CC(C)CC(N(C)C)C1(c2ccc(Cl)cc2)CCC1 (stereo not given),fluorescence ratio,[9],1.01 (inactive) and 0.96 (inactive)
same,inhibition,[10],-0.22% (inactive) and -8.08% (inactive)
same,inhibition,[11],-1.97% (inactive) and 1.97% (inactive)
same,fluorescence ratio,[12],1.01 (inactive) and 0.95 (inactive)
same,outcome,[13],inactive
same,z-score,[13],-0.0182 (inactive)
same,mean signal,[14],232 (inactive)
COc1ccc(C[C@H]2NC[C@H](O)[C@H]2OC(C)=O)cc1,rescue above control,[3],20.1
same,cytochrome c release ratio,[4],0.83
same,inhibition of aggregation,[5],100%
same,glutamate uptake change,[6],-57.2%
same,aggregation suppression score,[7],0.0246
O=C1CC[C@@]2(O)[C@H]3Cc4ccc(O)c5c4[C@@]2(CCN3CC2CC2)[C@H]1O5,fluorescence slope change,[1],79.9% (active)
same,remaining activity,[8],118% (inactive)
same,log fold change Tl+ flux,F380Y,0.00675 (inactive)
same,log fold change Tl+ flux,F380Y/beta2Delta,0.00968 (inactive)
same,log fold change Tl+ flux,[15],-0.0199 (inactive)
same,log fold change Tl+ flux,R275C,-0.0442 (inactive)
same,log fold change Tl+ flux,R275C/beta1,0.0294 (inactive)
same,log fold change Tl+ flux,R275C/beta2Delta,-0.0407 (inactive)
CC[C@@]1(O)C(=O)OCc2c1cc1n(c2=O)Cc2cc3ccccc3nc2-1,fluorescence slope change,[1],24.5% (inactive)
same,rescue above control,[3],0
same,cytochrome c release ratio,[4],0.94
same,inhibition of aggregation,[5],-7.84%
same,glutamate uptake change,[6],-25.7%
same,aggregation suppression score,[7],1.49
same,period change,[2],-0.48 h (inactive)
same,remaining activity,[8],90% (inactive)

# — PubChem BioAssay
